Assay results as given in PMC4552634, “A New Set of Chemical Starting Points with Plasmodium falciparum Transmission-Blocking Potential for Antimalarial Drug Discovery” (PLoS ONE, 2015).
In all, about 13,000 compounds went through this assay and about 3,200 (25%) showed an effect of 50% or more. This is one part of the list.

system: P. falciparum stage V gametocytes; set-up: BacTiter-Glo ATP luminescence viability of purified stage V gametocytes in 384-well plates, per cent inhibition versus DMSO; details: 48 h, 5 µM; inhibitor

| SMILES | % Inhibition [%] |
| --- | --- |
| CCn1c(C(C)C)cc2c3c(N)nc(N)nc3ccc21 [TCMDC-137856] | 56.38 |
| COc1ccc(-c2cccc(NC(=O)c3cccc(Cl)c3)c2)cc1CN1CCCC1 [TCMDC-132615] | 79.62 |
| O=C(Nc1cccc(F)c1)NC1CCN(c2ccnc3cc(Cl)ccc23)CC1 [TCMDC-133569] | -8.116 |
| Cc1cc(-c2ccc3c(c2)CCN(CCC2CCC(NC(=O)/C=C/c4ccccc4F)CC2)CC3)on1 (stereo not drawn) [TCMDC-139974] | -78.86 |
| O=C(Nc1ccc(-c2cccc(-c3nc4ccc(C(F)(F)F)cc4[nH]3)c2)cc1)c1ccc(=O)[nH]n1 [TCMDC-137032] | 18.19 |
| CC(C)N1CCC(N(Cc2ccc(-c3ccc(C(F)(F)F)cc3)cc2)C(=O)Cn2c(CCc3cccc(F)c3F)cc(=O)c3cn(C)nc32)CC1 [TCMDC-136048] | 117.7 |
| c1cc(CNCCN2CCNCC2)cc(-c2cccc(-c3nc4ccccc4[nH]3)c2)c1 [TCMDC-132859] | 95.66 |
| CCCCN(Cc1cc(Cl)c(OCC)c(OC)c1)c1ccc(C(O)(C(F)(F)F)C(F)(F)F)cc1 [TCMDC-135622] | 2.509 |
| CN(c1cc(NC(=O)c2ccc(F)cc2)ccn1)C1CCN(Cc2cccc(C#N)c2)CC1 [TCMDC-134975] | 15.95 |
| O=C(c1ccc(Cl)cc1)C1CCN(CCCOc2ccc3c(c2)CCNCC3)CC1 [TCMDC-141781] | 60.35 |
| CCCCCN1CCCN(Cc2cccc(NC(=O)c3ccc4ccccc4c3)c2)CC1 [TCMDC-141854] | -83.26 |
| CC(C)N1CCN(CCCCNc2c3ccccc3nc3ccccc23)CC1 [TCMDC-137573] | 93.57 |
| CC(C)(C)C1CCC(CC2=C(C(=O)O)c3ccccc3C2=O)CC1 (stereo not drawn) [TCMDC-137496] | 8.625 |
| CCC[C@@H]([C@@H](CC1CCC(C)CC1)C(=O)N[C@@H](CCCCNC(=O)c1ccccn1)C(=O)Nc1nccs1)N(O)C=O (stereo partly drawn) [TCMDC-138151] | 22.92 |
| CCCCCN1CCC(NS(=O)(=O)c2cccc(C(=O)Nc3cccc(C(F)(F)F)c3)c2)C1 (stereo not drawn) [TCMDC-132488] | -38 |
| CCOc1ccc(-c2nc(NC(=O)COc3ccc(OC)cc3)sc2C)cc1 [TCMDC-124329] | 36.75 |
| CCCCCCCCCC(=O)NCC1CC(Br)=NO1 (stereo not drawn) [TCMDC-137735] | 4.616 |
| COc1cccc(NC(=O)Nc2cc(C)nc3ccccc23)c1 [TCMDC-138950] | -4.503 |
| Cc1ccc(S(=O)(=O)N2CCCN(C(=O)c3cc(-c4ccccc4)n[nH]3)CC2)cc1 [TCMDC-125243] | 32.96 |
| CCNc1cc(C(=O)N[C@@H](Cc2ccccc2)[C@H](O)CNC2C3CC4CC(C3)CC2C4)cc(N2CCCCS2(=O)=O)c1 (stereo partly drawn) [TCMDC-135424] | 38.6 |
| Cc1ccc(C)c(NC(=O)Nc2ccc(Nc3nc(C)cc(N4CCOCC4)n3)cc2)c1 [TCMDC-124751] | 3.565 |

| SMILES | % Inhibition [%] |
| --- | --- |
| Nc1ccc(-c2cnc3[nH]cc(-c4ccc(C(=O)O)cc4)c3c2)cn1 [TCMDC-136383] | 1.916 |
| COc1ccc(NC(=O)c2ccc(-c3cccc(OCc4ccccc4)c3)cc2)cc1N1CCN(C)CC1 [TCMDC-138991] | -59.54 |
| O=C(Nc1ccc(-c2nc3ccccc3[nH]2)cc1)C1CCN(Cc2ccc(F)cc2)CC1 [TCMDC-124680] | 4.478 |
| CCOC(=O)CNC(=O)N1CCN(C(=O)NCC(=O)OCC)CC1 [TCMDC-138998] | -3.887 |
| Fc1ccc2nc(-c3ccc(-c4ccc(CN5CCN(c6cnccn6)CC5)cc4)s3)[nH]c2c1 [TCMDC-133893] | 9.584 |
| O=C(/C=C/c1ccc(Cl)c(Cl)c1)NC1C2CCC1CC(CN1CCC(c3c[nH]c4ccccc34)CC1)C2 (stereo not drawn) [TCMDC-139811] | 36.93 |
| Cc1ccc(Nc2nc(C)cc(NC3CCCC3)n2)cc1 [TCMDC-133470] | 43.93 |
| Cc1cc(C(=O)CSc2nc3ccccc3n2-c2ccccc2)c(C)n1C1CCS(=O)(=O)C1 (stereo not drawn) [TCMDC-124855] | -17.36 |
| Cc1cc(N[C@@H](CC(C)C)C(=O)Nc2ccccc2)nc(Nc2ccccc2)n1 [TCMDC-134743] | -20.12 |
| OC(COCc1ccc(-c2ccccc2)cc1)CN1CCCCC1 (stereo not drawn) [TCMDC-132069] | -30.91 |
| O=C1OC(c2ccccc2)(c2ccccc2)CN1C1CCN(Cc2ccc(O)c(Cl)c2)C1 (stereo not drawn) [TCMDC-136070] | -44.93 |
| Cc1cccc2[nH]c(-c3cccc(-c4ccc(NC(=O)c5ccc(=O)[nH]n5)cc4)c3)nc12 [TCMDC-137034] | -23.81 |
| N=C1N=C(N)NC2(CCCCC2)N1OCC1CCCCC1 [TCMDC-131617] | -29.76 |
| CC(CN(C)C)C(=O)Nc1ccc(-c2ccc(-c3nc4ccc(F)cc4[nH]3)cc2)cc1 (stereo not drawn) [TCMDC-136778] | 6.212 |
| CCCC1N=C(N)N=C(N)N1c1ccc(OC)cc1 (stereo not drawn) [TCMDC-131295] | -30.41 |
| CN1CCN(CCNc2c3ccccc3nc3c2ccc2ccccc23)CC1 [TCMDC-137723] | 92.22 |
| CN(C)Cc1cccc(-c2ccc(NC(=O)c3ccc4c(=O)n(CCN5CCCCC5)cnc4c3)cc2)c1 [TCMDC-132362] | 105.2 |
| O=S(=O)(c1ccc2ccccc2c1)N1CCCN(Cc2ccc(OCCCN3CCCCC3)cc2)CC1 [TCMDC-141721] | 52.58 |
| CC(=O)N/N=C/[C@H](CCc1ccccc1)NC(=O)[C@H](CC(C)C)NC(=O)c1cccc(OCCN2CCOCC2)c1 [TCMDC-135972] | 30.82 |
| CCCCCCCN(Cc1ccc(OC(C)(C)C(=O)OCC)cc1)C(=O)Nc1ccccc1OC(F)(F)F [TCMDC-131918] | 45.53 |
| COc1cc(NC(=O)/C=C/c2cc(F)cc(F)c2F)cc(OCCN2CCC(O)(c3ccccc3)CC2)c1 [TCMDC-140936] | -10.33 |

| SMILES | % Inhibition [%] |
| --- | --- |
| Cc1cc(OCCCN2CCC(NC(=O)c3ccc(Br)cc3)C2)c2ccccc2n1 (stereo not drawn) [TCMDC-136284] | 3.225 |
| CN(c1ccccc1C(=O)Nc1cc(Cl)ccc1Oc1ccccc1)S(=O)(=O)c1ccccc1 [TCMDC-124364] | 33.71 |
| Cc1cccc(CNc2nc(C)cc(NCCC(=O)Nc3ccccc3)n2)c1 [TCMDC-134885] | 25.97 |
| COc1ccc(CN2CCN(CCOC(c3ccc(F)cc3)c3ccc(F)cc3)CC2)c(O)c1 [TCMDC-135694] | 24.37 |
| O=C(Nc1ccc(N2CCN(C(=O)/C=C/c3ccccc3)CC2)c(Cl)c1)c1ccc([N+](=O)[O-])o1 [TCMDC-125229] | 0.8671 |
| CCCNCc1ccc(-c2ccc(CN(Cc3cnc(C)cn3)C(=O)CC#N)cc2)nc1 [TCMDC-141527] | 78.38 |
| FC(F)(F)c1cccc(-c2cc(NCCCn3ccnc3)nc(-c3ccncc3)n2)c1 [TCMDC-125414] | 56.64 |
| C[C@@H](C(=O)N1CCOCC1)N1CC[C@H](NS(=O)(=O)c2ccc3ccnc(N)c3c2)C1=O [TCMDC-136755] | 0.9724 |
| CC1(C)N=C(N)N=C(N)N1OCCSCc1cc(Cl)sc1Cl [TCMDC-131620] | 30.29 |
| COc1cc(C2CCN(CCCCNC(=O)c3ccc(NC(=O)c4ccc(Cl)c(Cl)c4)cc3)CC2)ccc1OC(C)C [TCMDC-138286] | 111.4 |
| CN(Cc1cnc2nc(N)nc(N)c2n1)c1ccc(C(=O)N[C@H](CCC(=O)OC(C)(C)C)C(=O)N[C@@H](CCC(=O)OC(C)(C)C)C(=O)OC(C)(C)C)cc1 [TCMDC-137262] | -6.983 |
| O=C(/C=C/c1ccc(Cl)c(Cl)c1)NC1CCN(CCNC(=O)c2cccc(Cl)c2)CC1 [TCMDC-141950] | -32.49 |
| CN1c2ccc([N+](=O)[O-])cc2C(C)(C)C12C=Cc1cc(Br)cc([N+](=O)[O-])c1O2 (stereo not drawn) [TCMDC-124178] | 98.03 |
| CN1CCC(NC(=O)c2cccc(Nc3cc(Nc4cccc(Br)c4)ncn3)c2)CC1 [TCMDC-124773] | -81.1 |
| O=C(Nc1ccc(C(F)(F)F)cc1)c1ccc(NCCCN2CCCCCC2)c([N+](=O)[O-])c1 [TCMDC-125681] | 11.61 |
| O=C(Nc1ccc(N2CCN(c3ncccc3C(F)(F)F)CC2)nc1)c1cccs1 [TCMDC-125784] | 10.79 |
| COc1ccc2nccc(N3CCC(CCNCc4cc5c(cn4)OCCO5)CC3)c2c1.Cl [TCMDC-133537] | 9.41 |
| CC1SC(=S)NC1C(=O)O (stereo not drawn) [TCMDC-131380] | 9.711 |
| CCCc1cc(Cc2cnc(N)nc2N)cc(OC)c1OC [TCMDC-137647] | 0.312 |
| CCOC(=O)C(=O)N1c2ccc(OCC)cc2-c2c(ssc2=S)C1(C)C [TCMDC-124090] | -28.77 |
| COc1ccc(NC(=O)c2ccc(-c3nc(-c4ccc(Cl)cc4)cs3)cc2)cc1N1CCN(C)CC1 [TCMDC-138685] | 18.54 |
